Data from PubChem BioAssay AID1159580 (chemical genetic matrix, 2015).
Among all 5,500 compounds or so, about 2,000 (36%) were called active. Inconclusive results (about 18%) are left out. Rule as the data show it: active = normalized growth mostly below about 0.91 (no sharp cut-off); inconclusive = no clear call, values can overlap the other calls; inactive = mostly above about 0.92. Some of the results follow.

Experiment: chemical genetic growth profiling, strain panel (AID 1159580);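 also: tested at 20 µM; growth read once vehicle control cultures reached saturation at 30 °C; 1 = growth at the plate median or of vehicle wells; lower values mean less growth of the strain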
Conditions: S. cerevisiae deletion strains, growth OD

Measured: normalized growth

CCOC(=O)C1C(c2ccc(Br)cc2)C(C(=O)OCC)C(O)(C(F)(F)F)NC1(O)C(F)(F)F (stereo unspecified)
inactive: locus YAR019C, strain CDC15, active compounds read low 0.999 | locus YBL105C, strain PKC1, active compounds read low 0.991 | locus YBR135W, strain CKS1, active compounds read low 1 | locus YBR136W, strain MEC1, active compounds read low 0.988 | locus YBR160W, strain CDC28, active compounds read low 0.999 | locus YDL017W, strain CDC7, active compounds read low 0.996 | locus YDL028C, strain MPS1, active compounds read low 0.999 | locus YDL101C, strain DUN1, active compounds read low 0.99 | locus YDL108W, strain KIN28, active compounds read low 1 | locus YDL132W, strain cdc53, active compounds read low 0.996 | locus YDL214C, strain PRR2, active compounds read low 0.961 | locus YDR052C, strain DBF4, active compounds read low 0.994 | locus YDR054C, strain cdc34, active compounds read low 0.992 | locus YDR226W, strain ADK1, active compounds read low 0.998 | locus YDR477W, strain SNF1, active compounds read low 0.994 | locus YER123W, strain YCK3, active compounds read low 0.917 | locus YER133W, strain GLC7, active compounds read low 0.969 | locus YFL009W, strain cdc4, active compounds read low 0.998 | locus YFL029C, strain CAK1, active compounds read low 0.994 | locus YFR003C, strain YPI1, active compounds read low 0.995 | locus YFR019W, strain FAB1, active compounds read low 0.878 | locus YFR028C, strain CDC14, active compounds read low 0.995 | locus YGR040W, strain KSS1, active compounds read low 0.99 | locus YGR052W, strain FMP48, active compounds read low 1 | locus YGR092W, strain DBF2, active compounds read low 0.993 | locus YHR030C, strain SLT2, active compounds read low 0.941 | locus YHR079C, strain IRE1, active compounds read low 0.981 | locus YHR082C, strain KSP1, active compounds read low 0.961 | locus YHR205W, strain SCH9, active compounds read low 0.91 | locus YIL147C, strain SLN1, active compounds read low 0.999 | locus YJL095W, strain BCK1, active compounds read low 0.97 | locus YJL128C, strain PBS2, active compounds read low 0.967 | locus YJL157C, strain FAR1, active compounds read low 0.975 | locus YJR016C, strain ILV3, active compounds read low 0.997 | locus YJR066W, strain TOR1 (second series), active compounds read low 0.943 | locus YJR066W, strain TOR1, active compounds read low 0.911 | locus YKL048C, strain ELM1, active compounds read low 0.986 | locus YKL067W, strain YNK1, active compounds read low 0.974 | locus YKL101W, strain HSL1, active compounds read low 1 | locus YKL193C, strain SDS22, active compounds read low 0.998 | locus YKL203C, strain TOR2, active compounds read low 1.03 | locus YLR113W, strain HOG1, active compounds read low 0.91 | locus YLR133W, strain CKI1, active compounds read low 0.97 | locus YLR403W, strain SFP1, active compounds read low 0.966 | locus YML070W, strain DAK1, active compounds read low 0.956 | locus YMR001C, strain CDC5, active compounds read low 0.987 | locus YMR205C, strain PFK2 (second series), active compounds read low 0.988 | locus YMR277W, strain FCP1, active compounds read low 0.996 | locus YNL006W, strain LST8, active compounds read low 0.999 | locus YNL020C, strain ARK1, active compounds read low 0.99 | locus YNL161W, strain CBK1, active compounds read low 0.999 | locus YNL183C, strain NPR1, active compounds read low 0.942 | locus YNL207W, strain RIO2, active compounds read low 0.996 | locus YNL222W, strain SSU72, active compounds read low 0.999 | locus YNL307C, strain MCK1 (second series), active compounds read low 0.969 | locus YOL078W, strain AVO1, active compounds read low 1 | locus YOL136C, strain PFK27, active compounds read low 0.947 | locus YOR061W, strain CKA2, active compounds read low 0.995 | locus YOR119C, strain RIO1, active compounds read low 1.01 | locus YOR231W, strain MKK1, active compounds read low 0.984 | locus YOR329C, strain SCD5, active compounds read low 0.995 | locus YPL031C, strain PHO85, active compounds read low 0.999 | locus YPL153C, strain RAD53, active compounds read low 0.989 | locus YPL204W, strain HRR25, active compounds read low 0.985 | locus YPL209C, strain IPL1, active compounds read low 0.996 | locus YPL256C, strain CLN2, active compounds read low 0.9 | locus YPR025C, strain CCL1, active compounds read low 0.997 | locus YPR106W, strain ISR1, active compounds read low 0.99 | locus YPR111W, strain DBF20, active compounds read low 0.99 | strain NNK1, active compounds read low 0.992 | strain TSCII, active compounds read low 0.998
